Assay results taken from PubChem BioAssay.
“And” between values parts separate entries of the source, which are not always exact repeats. Equal values may be shown once. Records with an inconclusive call do not appear. For part of these data: Measured potencies and affinities stand elsewhere. Some structures have more than one record in an assay (separate samples or runs), and their calls can disagree. The source made the active and inactive calls. Unless noted, no rule for the calls is given here.

Assays:
[1] = antimalarial activity against Dd2 strain (AID 2302;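 active = growth inhibition above 50% at the single 2 µM test dose, taken to imply half-maximal potency below 2 µM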;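 also: 0% = DMSO untreated growth and 100% = chloroquine plus artemisinin killed control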); conditions: P. falciparum Dd2 in RBCs, LDH growth readout, 72 h; at 2 µM; stronger effect = higher value
[2] = HepG2 cytotoxicity, primary screen, cytotoxicity control for P. falciparum antimalarial project, cell-based, ATP luminescence (AID 2303;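 active = inhibition above 50%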;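 also: 0% = DMSO wells and 100% = digitonin-killed cells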); conditions: HepG2 viability, 24-48 h, at 10 µM, stronger effect = higher value
[3] = biological target: L-lactate dehydrogenase (Plasmodium falciparum (isolate CDC / Honduras)) (UniProt Q27743); assay: PfLDH activity inhibition – cell lysate, 3D7 strain, counter-screen for P. falciparum growth inhibition project (AID 2304);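 also: 0% = vehicle and 100% = reference inhibitor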; conditions: P. falciparum 3D7 crude extract, LDH APAD/NBT absorbance; at 2 µM; stronger effect = higher value
Sequence of L-lactate dehydrogenase (Plasmodium falciparum (isolate CDC / Honduras)) (Q27743 whole entry, looked up): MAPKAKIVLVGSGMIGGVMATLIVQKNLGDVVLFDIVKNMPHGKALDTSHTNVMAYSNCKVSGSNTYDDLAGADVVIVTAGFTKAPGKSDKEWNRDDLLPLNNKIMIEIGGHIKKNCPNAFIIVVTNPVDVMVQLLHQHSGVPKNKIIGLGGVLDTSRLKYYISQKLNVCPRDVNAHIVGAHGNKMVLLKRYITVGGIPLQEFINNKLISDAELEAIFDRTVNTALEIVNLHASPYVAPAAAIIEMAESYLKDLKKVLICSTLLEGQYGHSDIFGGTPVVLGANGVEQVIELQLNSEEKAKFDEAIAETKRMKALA

[4] = inhibition of 3D7 malaria parasite growth – strain 3D7 (AID 2306);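 also: 0% = DMSO wells and 100% = chloroquine plus artemisinin control wells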; conditions: P. falciparum 3D7 erythrocytic growth, LDH absorbance, 72 h; at 2 µM; stronger effect = higher value
[5] = biological target: Calcium-dependent protein kinase 1 (Plasmodium falciparum (isolate 3D7)) (UniProt P62344); assay: PfCDPK1 kinase inhibitors, biochemical, TCAMS library (AID 1159585; cut-off not given, nearly all actives have IC50 up to about 0.98 µM;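 also: inhibitors leave more ATP so luminescence rises with inhibition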); conditions: recombinant PfCDPK1, Kinase-Glo ATP depletion luminescence
Sequence of Calcium-dependent protein kinase 1 (Plasmodium falciparum (isolate 3D7)) (P62344 whole entry, looked up): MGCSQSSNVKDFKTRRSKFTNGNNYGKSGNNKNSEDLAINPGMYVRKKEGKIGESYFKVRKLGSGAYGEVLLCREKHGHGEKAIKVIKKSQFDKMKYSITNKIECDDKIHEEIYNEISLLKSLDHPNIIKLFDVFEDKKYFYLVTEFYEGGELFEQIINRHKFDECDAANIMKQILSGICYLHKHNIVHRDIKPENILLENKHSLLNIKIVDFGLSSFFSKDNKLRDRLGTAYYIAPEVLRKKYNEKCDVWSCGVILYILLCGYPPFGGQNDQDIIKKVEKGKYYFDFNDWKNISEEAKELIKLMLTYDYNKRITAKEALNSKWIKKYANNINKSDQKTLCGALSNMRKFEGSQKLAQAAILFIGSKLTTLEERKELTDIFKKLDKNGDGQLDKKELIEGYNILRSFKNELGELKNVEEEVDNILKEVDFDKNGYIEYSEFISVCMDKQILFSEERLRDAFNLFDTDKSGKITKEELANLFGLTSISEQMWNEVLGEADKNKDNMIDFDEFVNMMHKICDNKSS

[6] = biological target: Plasmodium falciparum protein kinase 6 (PK6, PF3D7_1337100) (UniProt Q8IDW1); assay: PfPK6 kinase inhibitors, biochemical, TCAMS library (AID 1159586); conditions: recombinant PfPK6, Kinase-Glo ATP depletion luminescence
Sequence of Plasmodium falciparum protein kinase 6 (PK6, PF3D7_1337100) (Q8IDW1 1-305): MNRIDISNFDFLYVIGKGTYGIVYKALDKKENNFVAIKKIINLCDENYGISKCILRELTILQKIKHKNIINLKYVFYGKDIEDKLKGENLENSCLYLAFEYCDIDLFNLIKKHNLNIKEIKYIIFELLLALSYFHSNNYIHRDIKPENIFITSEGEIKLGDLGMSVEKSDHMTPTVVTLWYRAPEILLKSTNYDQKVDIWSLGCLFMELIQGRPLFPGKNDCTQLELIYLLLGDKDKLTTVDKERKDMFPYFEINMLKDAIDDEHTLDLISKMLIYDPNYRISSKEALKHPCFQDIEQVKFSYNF

[7] = biological target: Protein kinase 7 (PK7), Plasmodium falciparum 3D7 (PF3D7_0213400) (UniProt Q7YTF7); assay: inhibition of Plasmodium PK7 catalytic activity – biochemical, TCAMS antimalarial set, Kinase-Glo luminescence (AID 1159587); conditions: recombinant PfPK7, Kinase-Glo ATP depletion luminescence
Sequence of Protein kinase 7 (PK7), Plasmodium falciparum 3D7 (PF3D7_0213400) (Q7YTF7 1-343): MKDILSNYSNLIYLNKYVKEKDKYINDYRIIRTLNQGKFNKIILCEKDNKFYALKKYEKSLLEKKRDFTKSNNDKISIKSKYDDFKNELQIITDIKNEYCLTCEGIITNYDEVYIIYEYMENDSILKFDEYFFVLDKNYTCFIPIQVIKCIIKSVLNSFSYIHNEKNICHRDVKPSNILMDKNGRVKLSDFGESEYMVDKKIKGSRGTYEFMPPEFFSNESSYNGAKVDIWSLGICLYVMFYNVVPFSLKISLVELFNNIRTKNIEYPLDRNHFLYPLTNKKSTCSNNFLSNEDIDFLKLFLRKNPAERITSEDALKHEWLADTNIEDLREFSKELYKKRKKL

[8] = biological target: Calcium-dependent protein kinase 4 (Plasmodium falciparum (isolate 3D7)) (UniProt Q8IBS5); assay: PfCDPK4 kinase inhibitors, biochemical, TCAMS library (AID 1159588; cut-off not given, nearly all actives have IC50 up to about 0.91 µM); conditions: recombinant PfCDPK4, Kinase-Glo ATP depletion luminescence
Sequence of Calcium-dependent protein kinase 4 (Plasmodium falciparum (isolate 3D7)) (Q8IBS5 whole entry, looked up): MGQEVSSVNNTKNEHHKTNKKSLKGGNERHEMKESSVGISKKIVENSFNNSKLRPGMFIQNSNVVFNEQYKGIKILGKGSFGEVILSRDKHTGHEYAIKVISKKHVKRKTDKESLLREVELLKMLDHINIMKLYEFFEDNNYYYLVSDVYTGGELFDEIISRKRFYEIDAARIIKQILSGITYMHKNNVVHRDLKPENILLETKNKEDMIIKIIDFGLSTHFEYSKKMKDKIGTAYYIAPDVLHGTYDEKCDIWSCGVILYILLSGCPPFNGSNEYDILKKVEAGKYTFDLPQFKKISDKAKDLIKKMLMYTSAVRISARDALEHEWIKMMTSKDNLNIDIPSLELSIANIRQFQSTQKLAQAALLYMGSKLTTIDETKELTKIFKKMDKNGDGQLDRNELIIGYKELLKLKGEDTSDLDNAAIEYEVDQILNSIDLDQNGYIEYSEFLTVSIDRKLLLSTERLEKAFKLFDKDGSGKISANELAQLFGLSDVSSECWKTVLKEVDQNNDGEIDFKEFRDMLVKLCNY

[9] = liver-stage malaria parasite growth inhibition, primary screen, cell-based, HepG2, luciferase luminescence, HepG2 viability (AID 624349; in the data active = parasite load remaining mostly below about 12%, no sharp cut-off; inactive = mostly above about 10%;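 also: 100% = mean of DMSO negative control wells on the same plate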); conditions: P. berghei liver stage in HepG2, luciferase luminescence, concentration not given here; parasite load remaining: stronger effect = lower value; viability: measured here: HepG2 viability without parasites
[10] = growth inhibition of DIPG glioma cells, dose response, cell-based, SU-DIPG-XVII, MIPE5.0, CellTiter-Glo, qHTS (AID 1347060; cut-off not given, nearly all actives have AC50 up to about 26 µM); conditions: SU-DIPG-XVII viability, CellTiter-Glo ATP luminescence
[11] = growth inhibition of DIPG glioma cells, dose response, cell-based, JHH-DIPG-1, MIPE4.0, CellTiter-Glo, qHTS (AID 1347062; cut-off not given, nearly all actives have AC50 up to about 27 µM); conditions: JHH-DIPG-1 viability, CellTiter-Glo ATP luminescence
[12] = growth inhibition of DIPG glioma cells, dose response, cell-based, SU-DIPG-IV, MIPE4.0, CellTiter-Glo, qHTS (AID 1347063; cut-off not given, nearly all actives have AC50 up to about 30 µM;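 also: compound exposure lasted 48 hours before the viability readout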); conditions: SU-DIPG-IV viability, CellTiter-Glo ATP luminescence
[13] = growth inhibition of DIPG glioma cells, dose response, cell-based, SU-DIPG-XIII, MIPE5.0, CellTiter-Glo, qHTS (AID 1347064; cut-off not given, nearly all actives have AC50 up to about 23 µM); conditions: SU-DIPG-XIII viability, CellTiter-Glo ATP luminescence
[14] = viability loss in pontine glioma line – cell-based, SU-DIPG-XXV, MIPE5.0, CellTiter-Glo, qHTS, dose response (AID 1347065; cut-off not given, nearly all actives have AC50 up to about 26 µM;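 also: cells exposed to compound for 48 hours before ATP readout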); conditions: CellTiter-Glo ATP luminescence
[15] = SU-DIPG-VI glioma cell viability, MIPE4.0 library, CellTiter-Glo luminescence, qHTS (AID 1347066; cut-off not given, nearly all actives have AC50 up to about 30 µM;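 also: cells exposed to compound for 48 hours before readout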); conditions: CellTiter-Glo ATP luminescence
[16] = JHH-DIPG-1 glioma cell viability, MIPE5.0 library, CellTiter-Glo luminescence, qHTS (AID 1347067; cut-off not given, nearly all actives have AC50 up to about 26 µM;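 also: cells exposed to compound for 48 hours before readout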); conditions: JHH-DIPG-1 glioma viability, CellTiter-Glo ATP luminescence
[17] = SU-DIPG-XXV glioma cell viability, MIPE5.0 library, qHTS (AID 1347068; cut-off not given, nearly all actives have IC50 up to about 30 µM)
[18] = sensitizers of A549 cells to miR-34 induction, primary screen, imaging, A549 dox-inducible miR-34, nuclei and caspase counts (AID 1347080;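 active = compounds whose cell count with miR-34 switched on is under 0.7 times the count with it off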); conditions: A549 miR-34 inducible, Hoechst nuclei count, 48 h
[19] = survival rescue of mitochondrial mutant cells in low glucose, primary screen, MELAS cybrids, Rieske KO mouse fibroblasts, CellTiter-Glo (AID 1508586;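 active = mean z-score across replicates of 1.96 or higher in either the MELAS or the Rieske mutant cell line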;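 also: z relative to plate mean and SD of compound and empty wells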)
[20] = biological target: NAD(+) hydrolase SARM1 (Homo sapiens) (UniProt Q6SZW1); assay: SARM1 TIR NADase inhibitors, cell lysate, NAD-Glo luminescence (AID 1508614;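 active = compound whose remaining NAD level is above about 45 nM, limit read from the data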;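 also: higher remaining NAD means stronger inhibition of SARM1 NADase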); conditions: SAM-TIR HEK293T lysate NADase, at 1 µM, stronger effect = higher value
Sequence of NAD(+) hydrolase SARM1 (Homo sapiens) (Q6SZW1 whole entry, looked up, the tested form may be a part): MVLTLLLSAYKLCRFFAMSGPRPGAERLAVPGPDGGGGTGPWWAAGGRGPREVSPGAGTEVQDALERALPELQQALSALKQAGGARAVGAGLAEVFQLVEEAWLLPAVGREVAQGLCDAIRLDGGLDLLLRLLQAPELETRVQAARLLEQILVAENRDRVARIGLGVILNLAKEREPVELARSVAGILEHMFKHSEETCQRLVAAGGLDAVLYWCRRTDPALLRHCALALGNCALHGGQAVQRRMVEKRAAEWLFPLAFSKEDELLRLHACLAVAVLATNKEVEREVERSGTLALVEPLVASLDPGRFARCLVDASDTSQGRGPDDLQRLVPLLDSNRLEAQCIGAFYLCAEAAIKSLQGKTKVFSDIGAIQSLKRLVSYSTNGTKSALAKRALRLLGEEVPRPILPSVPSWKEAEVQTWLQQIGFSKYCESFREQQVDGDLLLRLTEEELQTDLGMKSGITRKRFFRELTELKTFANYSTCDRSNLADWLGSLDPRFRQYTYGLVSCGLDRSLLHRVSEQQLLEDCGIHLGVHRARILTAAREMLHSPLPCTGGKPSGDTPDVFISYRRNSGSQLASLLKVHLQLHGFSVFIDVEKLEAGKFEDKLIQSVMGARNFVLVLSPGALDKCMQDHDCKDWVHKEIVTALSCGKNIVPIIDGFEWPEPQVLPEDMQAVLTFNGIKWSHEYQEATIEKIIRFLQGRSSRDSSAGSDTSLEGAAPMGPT

[21] = biological target: Mitogen-activated protein kinase 7 (Homo sapiens) (UniProt Q13164); assay: ERK5 transactivation activators in reporter cells, primary screen, cell-based, HTS (AID 1508626;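 active = luciferase signal above three times the same-plate solvent-only control wells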;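 also: luciferase driven by Gal4-ERK5 fusion binding five Gal4 sites before minimal TATA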); conditions: HeLa Gal4-ERK5 transactivation, 18 h, at 5 µM, stronger effect = higher value
Sequence of Mitogen-activated protein kinase 7 (Homo sapiens) (Q13164 whole entry, looked up, the tested form may be a part): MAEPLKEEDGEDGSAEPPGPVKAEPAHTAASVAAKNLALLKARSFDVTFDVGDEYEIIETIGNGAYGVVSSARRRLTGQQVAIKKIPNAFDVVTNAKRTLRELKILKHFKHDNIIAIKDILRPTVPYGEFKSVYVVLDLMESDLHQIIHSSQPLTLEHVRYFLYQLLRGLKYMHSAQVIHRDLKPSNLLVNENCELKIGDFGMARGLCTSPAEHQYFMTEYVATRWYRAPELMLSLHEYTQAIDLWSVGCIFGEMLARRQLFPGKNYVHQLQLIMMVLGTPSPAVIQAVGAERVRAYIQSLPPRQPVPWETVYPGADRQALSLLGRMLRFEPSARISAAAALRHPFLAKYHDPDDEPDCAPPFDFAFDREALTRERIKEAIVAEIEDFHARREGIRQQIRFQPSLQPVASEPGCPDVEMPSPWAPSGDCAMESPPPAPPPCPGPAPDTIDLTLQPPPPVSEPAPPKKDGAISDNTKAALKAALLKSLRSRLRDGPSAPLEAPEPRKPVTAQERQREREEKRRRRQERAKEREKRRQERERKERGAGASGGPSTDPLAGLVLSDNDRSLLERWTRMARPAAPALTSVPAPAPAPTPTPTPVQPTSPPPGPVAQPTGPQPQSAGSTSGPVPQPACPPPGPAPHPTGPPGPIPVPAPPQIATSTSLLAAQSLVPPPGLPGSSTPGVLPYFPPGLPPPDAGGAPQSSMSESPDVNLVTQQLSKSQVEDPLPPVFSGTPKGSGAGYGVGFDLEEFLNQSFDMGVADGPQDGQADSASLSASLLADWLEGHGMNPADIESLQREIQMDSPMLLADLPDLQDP

[22] = viability rescue of complex I mutant cybrids, primary screen, cell-based, galactose medium, ATP luminescence (AID 1645843;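 active = z-score of at least 1.8 in each of two replicates, scored against plate mean and spread of sample wells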;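 also: positive z means more ATP and so rescue of galactose-driven cybrid death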); conditions: complex I mutant cybrid cells, 72 h, stronger effect = higher value
[23] = system: Aerobactin synthetase IucA (Klebsiella pneumoniae); assay: IucA aerobactin synthetase inhibitors, biochemical, Tocris library, absorbance (AID 1345561); conditions: purified IucA enzyme assay, absorbance (OD) read-out; stronger effect = lower value;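 tested at 8 µM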;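 also: 100% = enzyme without compound and 0% = no enzyme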
[24] = circadian clock period modulators, cell-based, LOPAC library, luminescence reporter (AID 2774); conditions: circadian reporter cells, at 7 µM, actives lie on both sides;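 also: values are relative to mean of DMSO wells on each plate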
[25] = system: Hepatitis C virus NS3 helicase; assay: HCV NS3 helicase inhibitors, primary screen, biochemical, fluorescence polarization, LOPAC1280 library (AID 687035; in the data active = inhibition above about 37%); conditions: Purified HCV NS3 helicase, Cy5-dT15 ssDNA binding fluorescence polarization; stronger effect = higher value; concentration not given here
[26] = Cy5 fluorescence quenching or enhancement artefacts, artefact control for HCV NS3 helicase inhibitor project, biochemical, LOPAC1280 (AID 687037); conditions: Cy5-DNA-NS3h complex fluorescence interference counterscreen
[27] = growth inhibition of DIPG glioma cells, dose response, cell-based, SU-DIPG-XIII, MIPE4.0, CellTiter-Glo, qHTS (AID 1347061; cut-off not given, nearly all actives have AC50 up to about 37 µM;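 also: cells exposed to compound for 48 hours before readout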); conditions: SU-DIPG-XIII viability, CellTiter-Glo ATP luminescence
[28] = stronger effect = lower value, cell number ratio, induced over uninduced
[29] = measured here: relative caspase fold change +Dox/-Dox
[30] = measured here: total cells with miR-34 induction, stronger effect = lower value
[31] = measured here: total cells without miR-34 induction
[32] = MELAS cybrid survival, CellTiter-Glo 48 h, stronger effect = higher value
[33] = Rieske KO mouse fibroblast survival, CellTiter-Glo 72 h

Q: With `CCNc1cc(C(=O)N[C@@H](Cc2ccc(F)c(F)c2)[C@H](O)CNCc2cccc(OC)c2)cc(N2CCCCS2(=O)=O)c1` as the compound, how does the growth inhibition [1] read?
A: 85% (active)

Q: What about the inhibition [2] of the same compound?
A: 4% (inactive)

Q: What about the inhibition [3] of the same compound?
A: -7% (inactive)

Q: What about the growth inhibition [4] of the same compound?
A: 99% (active)

Q: And the outcome [5]?
A: inactive

Q: What about the outcome [6] of the same compound?
A: inactive

Q: What about the outcome [7] of the same compound?
A: inactive

Q: What about the outcome [8] of the same compound?
A: inactive

Q: For `C=C[C@H]1CN2CC[C@H]1C[C@H]2[C@H](O)c1ccnc2ccc(OC)cc12`, which growth inhibition [1] is on record?
A: 99% (active) and 22% (inactive) and 79% (active)

Q: What about the inhibition [2] of the same compound?
A: 13% (inactive) and -12% (inactive) and -6% (inactive)

Q: And the inhibition [3]?
A: -4% (inactive) and -7% (inactive)

Q: And the growth inhibition [4]?
A: 100% (active) and 97% (active) and 99% (active)

Q: What about the parasite load remaining [9] of the same compound?
A: 49.1% (inactive)

Q: What about the viability [9] of the same compound?
A: 193%

Q: What about the outcome [5] of the same compound?
A: inactive

Q: What about the outcome [6] of the same compound?
A: inactive

Q: And the outcome [7]?
A: inactive

Q: And the outcome [8]?
A: inactive

Q: And the outcome [10]?
A: inactive

Q: And the outcome [11]?
A: inactive

Q: What about the outcome [12] of the same compound?
A: inactive

Q: And the outcome [13]?
A: inactive

Q: What about the outcome [14] of the same compound?
A: inactive

Q: And the outcome [15]?
A: inactive

Q: And the outcome [16]?
A: inactive

Q: And the outcome [17]?
A: inactive

Q: And the fold change [18, 28]?
A: 0.942 (inactive)

Q: And the fold change [18, 29]?
A: 0.791

Q: And the cell count [18, 30]?
A: 9260

Q: What about the cell count [18, 31] of the same compound?
A: 9830

Q: And the z-score [19, 32]?
A: -0.0548 (inactive)

Q: And the z-score [19, 33]?
A: 1.17

Q: And the remaining NAD [20]?
A: 10 nM (inactive)

Q: And the luciferase signal [21]?
A: 140 AU (inactive)

Q: And the z-score [22]?
A: -0.735 (inactive)

Q: Which results are given for `COc1cc(Cc2cnc(N)nc2N)cc(OCCCCc2nn[nH]n2)c1OC`?
A: growth inhibition [1]: 0% (inactive); inhibition [2]: 7% (inactive); inhibition [3]: 1% (inactive); growth inhibition [4]: 97% (active); outcome [5]: inactive; outcome [6]: inactive; outcome [7]: inactive; outcome [8]: inactive

Q: What does the source list for `Nc1nc(NCC2CCC(CNS(=O)(=O)c3cccc4ccccc34)CC2)nc2ccccc12` (stereo not drawn)?
A: growth inhibition [1]: 42% (inactive); inhibition [2]: 9% (inactive); inhibition [3]: 7% (inactive); growth inhibition [4]: 97% (active); outcome [5]: inactive; outcome [6]: inactive; outcome [7]: inactive; outcome [8]: inactive; remaining activity [23]: 92.3% (inactive); fold change [18, 28]: 0.954 (inactive); fold change [18, 29]: 0.891; cell count [18, 30]: 322; cell count [18, 31]: 338; z-score [22]: -0.705 (inactive)

Q: For `OC(CN1CCN(c2cccc(Cl)c2)CC1)C(c1ccccc1)c1ccccc1` (stereo not drawn), which growth inhibition [1] is on record?
A: 4% (inactive)

Q: What about the inhibition [2] of the same compound?
A: -2% (inactive)

Q: And the inhibition [3]?
A: -2% (inactive)

Q: And the growth inhibition [4]?
A: 85% (active)

Q: What about the period change [24] of the same compound?
A: -0.085 h (inactive)

Q: What about the inhibition [25] of the same compound?
A: -4% (inactive)

Q: What about the fluorescence ratio (interference) [26] of the same compound?
A: 0.9 (inactive)

Q: And the outcome [5]?
A: inactive

Q: What about the outcome [6] of the same compound?
A: inactive

Q: What about the outcome [7] of the same compound?
A: inactive

Q: What about the outcome [8] of the same compound?
A: inactive

Q: What about the remaining activity [23] of the same compound?
A: 112% (inactive)

Q: What about the AC50 [27] of the same compound?
A: 23.5 µM (active)

Q: What about the outcome [11] of the same compound?
A: inactive

Q: What about the fold change [18, 28] of the same compound?
A: 0.897 (inactive) and 1 (inactive)

Q: And the fold change [18, 29]?
A: 0.676 and 0.73

Q: And the cell count [18, 30]?
A: 8580 and 6630

Q: And the cell count [18, 31]?
A: 9570 and 6630

Q: What about the z-score [19, 32] of the same compound?
A: -0.304 (inactive)

Q: What about the z-score [19, 33] of the same compound?
A: 0.565

Q: And the z-score [22]?
A: -0.82 (inactive)
